Activity calls are given as the source filed them. Where a call stands in place of a potency, no number is given. Calls come from the whole dose curve; as a rule, active = well fitted inhibition curve with a large enough effect; inconclusive = small, poorly fitted or top-dose-only effect; inactive = flat fitted curve, though single readings scatter.

The target in the assay is Luciferin 4-monooxygenase (Photinus pyralis) (UniProt P08659). The experiment in a line: Primary firefly luciferase (FLuc) qHTS assay for identification of artifact compounds. (AID 1845220). Note: nearly all actives have a fitted effect of over 60% in size. The conditions noted are these: purified firefly luciferase, luminescence, 5 min; series mostly up to 54.1 µM. The procedure, abridged: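 Enzymatic FLuc inhibition assay: compounds pre-exposed to luciferin/ATP (10 uM each) for 15 min, then purified P. pyralis enzyme at 10 nM added. Read-out: luminescence at 5 min.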
For orientation: Quantitative high-throughput screening tests each substance at several concentrations.
With `COc1cc2ncnc(Nc3ccc(O)cc3)c2cc1OC`, the Potency result is “inactive”.

`CC(C)(C)NC(=O)[C@@H](c1cccnc1)N(C(=O)c1ccco1)c1ccc(C(C)(C)C)cc1`: the Potency result was “inactive”. Take `C=C1CCC2C(C)(C)C(O)CCC2(C)C1CCC(C)CCOC(C)=O` (stereo unspecified): the Potency entry was “inactive”. On the same count and under the same terms, the result for `CC1(C)C=CN2C(=O)C3=CCCN3C(=O)[C@@H]2C[C@@]12Nc1ccccc1C2=O` reads “inactive”; that for `C=C(C(=O)O)C1CC2=C(C)CCCC2(C)C[C@@H]1O` (stereo partly specified), “inactive”; that for `CO[C@H]1C[C@@H]2CC[C@@H](C)[C@@](O)(O2)C(=O)C(=O)N2CCCC[C@H]2C(=O)O[C@H]([C@H](C)C[C@H]2CC[C@@H](OP(C)(C)=O)[C@H](OC)C2)CC(=O)[C@H](C)/C=C(\C)[C@@H](O)[C@@H](OC)C(=O)[C@H](C)C[C@H](C)/C=C/C=C/C=C/1C`, “inactive”. As to `C=CC(C)(C)c1[nH]c2cc3c(cc2c1CC1NC(=O)C2=CCCN2C1=O)C=CC(C)(C)O3` (stereo unspecified), the Potency entry was “inactive”. In the case of `COc1ccc(-n2[nH]c(=O)c3[nH]c4cc(Cl)ccc4c(=O)c3c2=O)c(C)c1`, the Potency entry was “inactive”.

Consider `CC(=O)OCC1(O)CCC2C(COC3OC(CO)C(O)C(O)C3OC(=O)/C=C/c3ccc(O)cc3)=COC(OC(=O)CC(C)C)C21` (stereo unspecified), for which the Potency result was “inactive”.

As for `CN=C(N)NCCCCC/C=C(/C)CC(C)C1OC(=O)C(C)C(O)/C=C/C(C)C(O)CC(O)C(C)C(O)CCC(C)C(O)CC2(O)OC(CC(OC(=O)CC(=O)O)CC(O)CC(O)C(C)C(O)/C(C)=C/CCC1C)CC(O)C2O` (stereo unspecified), the activity change, negative = inhibition was -2.65% [at 11.6 µM] (inactive).

With `C[C@@H]1CCC/C=C/[C@H]2CC(=O)C[C@@H]2[C@@H](O)/C=C/C(=O)O1`, the Potency result was “inactive”.

Source of the values: PubChem BioAssay (NCATS).
